Pf growth 48h = inhibits P. falciparum growth in the first generation, 48 h; P. falciparum luciferase growth in erythrocytes, 48 h; Potency, µM (series often up to 28.7 µM), inactives show top-dose activity change, negative = inhibition, most hits filed as inhibitors; hit rate 5.9% among 310,000; AID 504832; also: potency is read from the fitted curve at half-maximal effect; % is scaled to controls: 0 for no effect and ±100 for the full control effect
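In quantitative HTS format, infected erythrocytes bearing luciferase-reporter parasites were treated for a single generation at 37 C. Luminescence after adding detection reagent served as the growth measure.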
Shiga inhibitor = inhibitors of Shiga toxin in Vero cells | Vero cells, Shiga toxin protein synthesis inhibition reporter | inhibition, % at 38.7 µM | hit rate 9.2% among 290,000 | AID 2315; in the data active = inhibition mostly above about 28%, no sharp cut-off; inactive = mostly below about 43%; also: 0% is about no effect
Cycloheximide cs = counter-screen hit for Shiga toxin inhibitors, cycloheximide | AID 2314 | max response, % | cell reporter, cycloheximide protein synthesis inhibition counterscreen | hit rate 12% among 300,000; in the data active = max response mostly above about 13%, no sharp cut-off; inactive = mostly below about 14%; also: read at 38.3 µM for the half of the compounds with a filed dose; 0% is about no effect
Sm TGR inh = blocks Schistosoma mansoni thioredoxin glutathione reductase | Q962Y6 | purified TGR, DTNB reduction, TNB absorbance 405 nm | Potency, µM (titrated, usually from 114 µM), inactives show at the highest dose activity change, negative = inhibition, actives largely listed as inhibitors | hit rate 3% among 360,000 | AID 485364; also: potency is read from the fitted curve at half-maximal effect; % is scaled to controls: 0 for no effect and ±100 for the full control effect; nearly all actives have a fitted effect of over 60% in size
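First, TGR (20 nM dispensed) and NADPH were mixed with compound. Second, a 15 min room-temperature incubation followed. Third, further NADPH and then DTNB were added to start the reaction. Finally, TNB absorbance was monitored kinetically.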
Pf growth 96h = P. falciparum growth inhibition at 96 hour, primary screen for plastid delayed-death inhibitors; P. falciparum luciferase reporter growth, 96 h; Potency, µM (top dose mostly 28.7 µM), for inactives: at the top dose activity change, negative = inhibition, actives largely listed as inhibitors; hit rate 6.9% among 320,000; also: potency is read from the fitted curve at half-maximal effect; % is scaled to controls: 0 for no effect and ±100 for the full control effect
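P. falciparum expressing integrated firefly luciferase, in erythrocytes at 2% hematocrit, 0.05% parasitemia, incubated with compounds 96 h at 37 C, 5% CO2. Growth inhibition read as loss of luminescence; two-generation exposure targets delayed-death apicoplast inhibitors.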
NS1 function inh = inhibitors of influenza NS1 protein function. Potency, µM (top dose mostly 46.1 µM), for inactives: at the highest dose activity, positive = more growth. hit rate 0.4% among 270,000. AID 2326; calls by dose curve; also: potency is read from the fitted curve at half-maximal effect; actives are rising curves; nearly all actives have a fitted effect of over 50% in size
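S. cerevisiae expressing influenza A NS1, grown in glucose, washed, then diluted 1:100 into pH 6.0 -URA galactose medium with 23 nl compound. Growth recovery read as OD600; NS1-free strain serves as control.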
Numbers without * were called inactive; u = inconclusive; x = no result shown. Sampled rows, rich in hits. Any-hit rate of the full collection: about 21%. Unless noted, calls follow the shape of the dose curve; as a rule, active = well fitted curve in the direction sought with a large enough effect; inconclusive = small, poorly fitted or top-dose-only effect, or another doubt; inactive = no such curve, though single readings can be large; an effect the other way counts as inactive or inconclusive.

SMILES	Pf growth 48h	Shiga inhibitor	Cycloheximide cs	Sm TGR inh	Pf growth 96h	NS1 function inh
CCOc1ccc(CC(=O)Nc2sc(Cc3ccccc3)cc2C(N)=O)cc1OCC	x	-6.8	4.6	-13.5%	11.7µM*	-5.4%
CCN1C(=O)C(CC(=O)Nc2ccc(OC)cc2)N(CCCN2CCN(c3ccc(OC)cc3)CC2)C1=S (stereo not drawn)	u	11.4	7.4	-6.4%	u	x
COc1ccc(CNc2cc(NCCCO)c([N+](=O)[O-])c3nonc23)cc1	-21.0%	-5.5	5.0	22.4µM*	u	x
CCN(CC)c1ccc(NS(=O)(=O)c2cc3[nH]c(=O)c(=O)[nH]c3cc2C)c(C)c1	x	x	x	35.5µM*	x	x
CCc1nnc(NC(=O)CCC(=O)N2CCN(c3cc(Cl)ccc3C)CC2)s1	-2.3%	-3.8	-10.9	-22.4%	u	3.6%
CCOc1ccc(NC(=O)c2ccc(CC)s2)c([N+](=O)[O-])c1	42.3%	34.0*	23.3*	2.7%	u	-4.1%
CCOC(=O)Cc1cc(OC)c(OC)cc1Cc1cc(OC)c(OC)cc1CC(=O)OCC	12.4%	-8.7	-4.6	3.0%	18.3%	-2.9%
CCn1c(C)c2c(C)nnc(C)c2c1C	10.6%	-2.7	-3.6	44.7µM*	u	1.7%
O=C(c1ccc(-c2ccccc2)cc1)N1CCN(c2ncccn2)CC1	-6.6%	18.0	9.0	-1.2%	10.4µM*	-20.5%
N=c1sc2ccccc2n1-c1ccccc1	-5.0%	-11.0	-2.2	-10.8%	-13.1%	5.8%
CCOC(=O)N1CCc2c(sc(NCc3sccc3C)c2C(=O)Nc2ccccc2OCC)C1	x	x	x	-30.6%	x	x
COc1ccc(Cc2nnc(N/N=C/c3ccc(O)cc3O)[nH]c2=O)cc1OC	4.15µM*	14.4	1.3	7.8%	u	u
CC(C)(C)OC(=O)N1CCC(CNC(=O)Nc2ccccc2)CC1	-11.6%	34.9	2.8	0.6%	-20.0%	1.3%
CCOc1ccc(N2C(=O)C3ON(c4ccccc4)C(c4cccs4)C3C2=O)cc1 (stereo not drawn)	11.7µM*	-10.3	-4.2	-19.0%	68.1%	1.8%
O=C(N/N=C/C(Br)=C\c1ccccc1)c1cccs1	u	78.6*	73.5*	-18.3%	3.7µM*	-47.4%
NS(=O)(=O)c1ccc(-c2ccc(C=NC3CCS(=O)(=O)C3)o2)cc1 (stereo not drawn)	4.8%	-6.2	-1.0	70.8µM*	u	8.1%
COc1cccc(NC(=O)Nc2ccc3c(c2)OCO3)c1	84.0%	77.1*	39.6*	-1.1%	-3.4%	5.8%
O=C(Nc1nc2ccccc2[nH]1)NC1CCCCC1	184.1%	81.2*	45.7*	-3.7%	80.8%	2.2%
CNC(=O)c1c(N)sc2c1CCCCC2	x	-14.2	-4.2	u	10.4µM*	-20.3%
CCCCCCCCn1c2c(c(=N)c3ccccc31)CCC2	12.4%	22.5	1.1	9.0%	-45.3%	6.5%
C=CCC(CC=C)(NC(=O)c1ccccc1C(=O)O)c1ccccc1	-4.0%	-5.0	-1.0	-6.8%	u	5.1%
COc1cc(O)c2c(=O)cc(-c3ccccc3)oc2c1	55.9%	14.2	11.0*	-0.3%	25.2%	-1.2%
Cc1[nH]c2ccccc2c1C(=O)Cn1c(=O)oc2ccccc21	-6.1%	-3.2	-4.1	1.8%	x	-2.1%
O=C(Nc1ccc2c(c1)Cc1ccccc1-2)c1ccc(Br)o1	3.5%	35.0*	34.2*	1.9%	u	11.2%
COc1cccc(C2c3[nH]c4ccccc4c3C[C@H]3C(=O)N(C)CC(=O)N23)c1 (stereo partly drawn)	7.38µM*	-3.8	-1.0	-11.2%	7.38µM*	-3.3%
SMILES	Pf growth 48h	Shiga inhibitor	Cycloheximide cs	Sm TGR inh	Pf growth 96h	NS1 function inh
Cc1ccc(C(=O)NC2CCN(C(=O)Nc3ccccc3)CC2)cc1	u	24.5	-4.1	-10.9%	35.6%	-1.3%
O=C(CSc1nnc(NC(=O)C2CC2)s1)Nc1cccc(F)c1	-3.9%	16.3	20.8*	3.8%	2.94µM*	-1.1%
COc1cc(C(Nc2ccccn2)c2ccc3ccc(C)nc3c2O)cc(OC)c1O (stereo not drawn)	u	-10.0	-1.6	0.355µM*	-8.7%	u
O=C(CNC(=O)c1ccco1)Nc1ccc(N2CCCCCC2)cc1	12.3%	x	x	-17.1%	56.9%	x
CCOc1ccc(NC(=O)CCCOc2cc(=O)n(C)c3ccccc23)cc1	-25.3%	-4.6	-0.6	-2.1%	-19.3%	3.9%
Cc1cc(C)c(C#N)c(Sc2ccccc2N)n1	u	71.7*	31.9*	u	u	x

Screens as filed in PubChem BioAssay.
